# MmCpn inh = inhibitors of Methanococcus maripaludis chaperonin TRiC (MmCpn). purified Mm-Cpn ATPase, ADP Transcreener TR-FRET. AID 504842. Potency, µM (series often up to 76.9 µM), for inactives: top-dose activity, negative = inhibition, actives largely listed as inhibitors. 0.031% of 330,000 active; further: potency means the concentration at half of the fitted maximal effect; nearly all actives have a fitted effect of over 80% in size
#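 Purified archaeal chaperonin (25 nM final) was preincubated with compound for 10 min at 37°C, then ATP (10 uM final) was added for 30 min at 37°C in Tris pH 7.4/KCl/MgCl2/DTT buffer. ADP was quantified by HTRF Transcreener TR-FRET.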
# VDR inhibitor = inhibitors of human vitamin D receptor. VDR-SRC2-3 peptide fluorescence polarization, 2 h. Potency, µM, without a hit: max response, negative = inhibition, actives largely listed as inhibitors. 0.93% of 400,000 active; further: potency means the concentration at half of the fitted maximal effect
# Target sequence (P11473 whole entry, looked up): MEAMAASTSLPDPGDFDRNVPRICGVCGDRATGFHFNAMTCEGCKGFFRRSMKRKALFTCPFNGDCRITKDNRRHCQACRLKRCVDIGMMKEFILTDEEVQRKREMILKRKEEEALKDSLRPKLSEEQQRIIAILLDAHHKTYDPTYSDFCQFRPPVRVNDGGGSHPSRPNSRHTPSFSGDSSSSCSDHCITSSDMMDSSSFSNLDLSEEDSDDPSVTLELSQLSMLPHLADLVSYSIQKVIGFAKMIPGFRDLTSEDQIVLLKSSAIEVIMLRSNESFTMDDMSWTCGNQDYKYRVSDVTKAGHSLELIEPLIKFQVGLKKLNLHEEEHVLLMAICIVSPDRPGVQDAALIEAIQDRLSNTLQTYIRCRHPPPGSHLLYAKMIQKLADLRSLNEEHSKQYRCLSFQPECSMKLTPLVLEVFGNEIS
#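 FP read-out; VDR + SRC2-3 coactivator peptide; 23 nl compound by pintool; 2 h RT incubation; reagents held at 4 deg C, protected from light.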
# Sfp inh = inhibitors of Bacillus subtilis Sfp phosphopantetheinyl transferase; AID 1490; Potency, µM, for inactives: largest response in the series, negative = inhibition, usual class: inhibitors; Q9F4F7; Biochemical Sfp PPTase activity, qHTS; 3.5% of 310,000 active;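 further: the enzyme is Sfp with the accession as filed and its product quenches rhodamine fluorescence; potency means the concentration at half of the fitted maximal effect; 0% = enzyme reaction without inhibitor and -100% = no enzyme wells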
#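 Reaction rates are the 30-min fluorescence difference (ex 525, em 598 nm) in wells containing 15 nM Sfp, 5 uM rhodamine-CoA and 12.5 uM BHQ-2-YbbR at pH 7.6 with 10 mM MgCl2.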
# CCT modulator = cytosolic chaperonin activity modulation; activity change, % (test concentration not listed), hits read low; purified chaperonin ATPase assay, HTRF ADP detection, 30 min; 0.3% of 360,000 active; in the data active means activity change below about -30%
#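 Nucleotide hydrolysis assay: TRiC at 20–40 nM final (set by batch activity) with 10 uM ATP, 30 min at 37 °C, in presence of 76 uM compound. Detection by competitive ADP HTRF, 30 min ambient.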
# G9a block = inhibitors of human histone lysine methyltransferase G9a. 8.8% of 350,000 active. Q96KQ7. G9a H3K9 monomethylation, AlphaScreen, 2 h. Potency, µM (top dose mostly 102 µM), for the others: top-dose activity, negative = inhibition, most hits filed as inhibitors; further: potency means the concentration at half of the fitted maximal effect; nearly all actives have a fitted effect of over 75% in size
# Target sequence (Q96KQ7 913-1193 limits assumed): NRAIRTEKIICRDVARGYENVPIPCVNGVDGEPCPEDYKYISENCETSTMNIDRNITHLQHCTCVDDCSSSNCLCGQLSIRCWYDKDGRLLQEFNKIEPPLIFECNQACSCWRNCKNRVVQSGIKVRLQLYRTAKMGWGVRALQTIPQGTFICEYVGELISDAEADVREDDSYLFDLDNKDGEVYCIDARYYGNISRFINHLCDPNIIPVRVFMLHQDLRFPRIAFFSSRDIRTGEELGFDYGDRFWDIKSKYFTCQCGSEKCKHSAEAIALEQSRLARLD
#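 Readings reflect AlphaScreen signal from monomethyl-H3K9 antibody detection. HMT at 20 nM; substrate b-H3K9 500 nM; cofactor SAM 20 uM; 2 h RT reaction; compounds tested as titrations in qHTS with 15 min preincubation.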
# PLK1 PBD inh = inhibitors of human PLK1 polo-box domain binding | Plk1 PBD binding of FITC phosphopeptide, fluorescence polarization | Potency, µM, for the others: max response, negative = inhibition, most hits filed as inhibitors | AID 720504 | P53350 | 2.8% of 360,000 active; further: potency means the concentration at half of the fitted maximal effect; series mostly up to about 57 µM; nearly all actives have a fitted effect of over 65% in size
# * hit, by the source's call; ? = inconclusive; . = no result shown; [ ] = remark or other dose. This is a sample that favours compounds with a hit; in the whole collection about 10% have one here. Unless noted, the call rests on the fitted dose curve; in most records, active means well fitted curve in the direction sought with a large enough effect; inconclusive means small, poorly fitted or top-dose-only effect, or another doubt; inactive means no such curve, though single readings can be large; an effect the other way counts as inactive or inconclusive. Unless noted, on the % scale 0 is the no-effect control and ±100 the full control effect.
SMILES,MmCpn inh,VDR inhibitor,Sfp inh,CCT modulator,G9a block,PLK1 PBD inh
CCOC(=O)N1CCN(S(=O)(=O)c2ccc(C(=O)N(CCCN(C)C)c3nc4c(C)c(C)ccc4s3)cc2)CC1,-1%,-14%,.,-2,50µM*,-2%
CCC(C)NC(=O)Cn1ccc2cc(S(=O)(=O)N3CCCCC3)ccc21 (configuration not stated),.,11%,.,.,-11%[59 µM],.
Cc1ccc(OCCn2cnc3c2c(=O)n(C)c(=O)n3C)cc1,1%,16%,15%,0,45µM*,-13%
COC(=O)c1ccc2c(=O)[nH]c(CSc3nc(C)cs3)nc2c1,2%,21%,4%,2,40µM*,-11%
CCc1cccc(N(C(=O)c2csnn2)C(C(=O)NC(C)(C)C)c2ccncc2)c1 (configuration not stated),0%,9%,-2%,0,33%,27µM*
C[C@H](N)CCCC(C)(C)O,.,-5%,11%,.,13%[21.5 µM],.
C=CCn1c(SCC(=O)c2c(C)[nH]c3ccccc23)nnc1-c1ccncc1,0%,12%,-9%,-3,50µM*,-5%
CCOc1ccccc1NC(=O)NCc1noc2ccc(C)cc12,.,0%,.,.,8%[59 µM],.
COc1ccc(C2C=C(c3ccc(Br)cc3)Nc3nc(N4C(=O)CCC4=O)nn32)cc1 (configuration not stated),-10%,1%,-24%,2,35µM*,-16%
Cc1cc(NCc2ccccc2)nc2ccccc12,-1%,-4%,8%,0,-6%[59 µM],0%
O=C(O)c1ccc(COc2ccccc2/C=C2/NC(=O)N(c3cccc(Cl)c3)C2=O)cc1,5%,0%,-3%,-2,-15%[59 µM],-21%
CCC(=O)N1c2ccccc2CC1C(=O)NCCc1ccccc1OC (configuration not stated),.,1%,.,.,2%[59 µM],.
COc1ccc(NC(=O)CN(C)CC(=O)NC2CCCCC2C)cc1 (configuration not stated),0%,-12%,.,-2,28µM*,0%
Cc1cccc(CNC(=O)Cc2ccc(NC(=O)N3CCCCc4ccccc43)cc2)c1,.,10%,.,.,10%[59 µM],.
CCc1ccc(NC(=O)c2ccc3c(c2)C(=O)N(Cc2ccco2)C3=O)cc1,-3%,?,40µM*,-1,50µM*,-25%
O=C(O)c1c2c(nc3ccc(S(=O)(=O)N4CCC(C(=O)NC5CCCC5)CC4)cc13)CCCCC2,-2%,2%,15%,-3,?,-6%
CCc1cccc(NC(=O)C(Cc2ccccc2)NS(=O)(=O)c2ccc3c(c2)c(=O)n(C)c(=O)n3C)c1 (configuration not stated),.,-13%,.,.,-13%[59 µM],.
COC(=O)NC(/C(C(=O)OC)=C(\C)NCc1ccccc1)c1ccco1 (configuration not stated),.,.,5%,.,.,.
C=CCN(CC=C)CCOc1ccccc1,0%,3%,-26%,-1,13µM*,-5%
CC1CCN(C2=C(NS(=O)(=O)c3ccccc3)C(=O)c3ccccc3C2=O)CC1,-1%,0%,-1%,-1,4µM*,-7%
C=CCSc1nnc(-c2cc3c(C(F)(F)F)nn(C)c3s2)n1C,-1%,19%,12%,-3,71µM*,1%
CCCCN(CC)Cc1ccc(CNC(=S)Nc2c(C)cc(C)cc2C)o1,-1%,-6%,45µM*,0,?,13µM*
C=CCOc1ccc(C2/C(=C(\O)c3ccc4c(c3)OCCO4)C(=O)C(=O)N2CCCN2CCOCC2)cc1 (configuration not stated),-2%,-7%,-5%,-1,50µM*,?
O=C(CCCCCNC(=S)Nc1ccccc1)C[N+](=O)[O-],-2%,3%,-28%,0,45µM*,-27%
CC1(C)CC(NC(=S)Nc2ccc(S(N)(=O)=O)cc2)CC(C)(C)N1,1%,10%,-71%,-4,50µM*,?
SMILES,MmCpn inh,VDR inhibitor,Sfp inh,CCT modulator,G9a block,PLK1 PBD inh
NC(=S)NNc1ccnc2cc(Cl)ccc12,-4%,-15%,-81%,-1,1µM*,21µM*
O=C(O)c1[nH]c2ccccc2c1-c1ccccc1,2%,0%,1%,-1,10%[59 µM],-1%
C=CCc1ccccc1OCCSc1nc2ccc([N+](=O)[O-])cc2s1,1%,-10%,-3%,1,20µM*,-5%
Cc1cc(C)c2c(N)c(C(=O)Nc3ccc(F)cc3)sc2n1,-3%,35%,-2%,-4,?,-16%
CC1=C(C(=O)Nc2cccc(C)c2C)C2(CCCCC2)OC1=O,.,2%,.,.,-1%[59 µM],.
O=C(NC(=S)Nc1ccc(N2CCOCC2)cc1)c1cccc(Cl)c1,1%,-25%,-3%,-5,28µM*,-13%
C=CCSC1=N/C(=C\c2ccsc2)C(=O)S1,1%,-7%,-19%,0,1%[59 µM],-12%
Cc1n[nH]c(=O)c2c(NC(=O)CSc3nnnn3-c3ccccc3)oc(C)c12,2%,-10%,.,0,45µM*,-20%
N#CC(C#N)=C1C=CC=CN1/C(=C\c1ccco1)C(=O)c1ccccc1,1%,14µM*,16µM*,3,18µM*,12µM*
CN(C)CCN(C(=O)CCc1ccccc1)c1nc2c(F)cc(F)cc2s1,2%,-16%,2%,-1,50µM*,-2%
CCOC(=O)c1c(NC(=S)Nc2ccccc2)sc2c1CCCCC2,1%,0%,?,0,?,-5%
Oc1ccc(-c2cn3c(n2)SCC3)cc1O,-5%,-14%,18µM*,-3,1.1µM*,24µM*
Cc1c(C(=O)NCc2ccc(Cl)cc2)sc2nc3n(c(=O)c12)CCC3,.,-6%,.,.,-23%[59 µM],.
CC(=O)c1sc2nc(-c3cccs3)ccc2c1N,-14%,-3%,50µM*,-2,1.6µM*,-22%
Cn1c(=O)c2c(nc(Oc3ccccc3Cl)n2Cc2ccc(C#N)cc2)n(C)c1=O,.,-9%,.,.,-2%[59 µM],.
CC(=O)C1=C(O)C(=O)N(c2ccc(O)cc2)C1c1cccc([N+](=O)[O-])c1 (configuration not stated),1%,?,25%,-6,50µM*,-6%
COc1ccccc1/C=C/CN1CCSCC1,-9%,-15%,-9%,-1,32µM*,-2%
CC(c1ccc(F)cc1)n1c(Cn2ncc3ccccc3c2=O)n[nH]c1=S (configuration not stated),3%,-17%,9%,1,48%,-14%
Cc1ccc(Cc2nc3ccccc3nc2SCC(=O)N2CCc3ccccc32)cc1,.,10%,.,.,-5%[59 µM],.
COCCOC(=O)C1=C(C)N=C2SCCC(=O)N2C1c1ccc(OCc2ccccc2)c(OC)c1 (configuration not stated),.,0%,.,.,9%[59 µM],.
